An excerpt weighted towards active compounds, which were near 8.1% of everything screened.
PINK1 modulator = modulators of PINK1 expression; PINK1 immunofluorescence, high-content cytometry, 24 h; hit rate 0.2% among 410,000; Potency, µM (doses to about 76.6 µM), inactives show at the highest dose activation (PINK1 increase), most hits filed as activators; active = well fitted activation curve with a large enough effect; inconclusive = small, poorly fitted or top-dose-only effect; cell line not stated here; also: % of control where 0% means no effect; nearly all actives have a fitted effect of over 65% in size
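PINK1 protein, normally rapidly degraded, was detected by immunofluorescence after 24 hour compound treatment of a stable cell line. Titration data (5 concentrations) came from laser-scanning cytometry, with CCCP-treated wells as controls.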
Epigenetic reg = derepresses silenced GFP reporter in murine cells; murine LDR cells, GFP reporter derepression, 30 h; Potency, µM (series often up to 53.9 µM), without a hit: top-dose GFP activation, hits mostly activators; hit rate 0.2% among 280,000; AID 1865; also: % of control where 0% means no effect; nearly all actives have a fitted effect of over 60% in size
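In this reporter-derepression format, murine cells bearing a silenced integrated CMV-GFP locus incubate with test compound (30 h, 37 C), then are washed and imaged; fluorescent objects of 20–120 um count as induced cells.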
Gal4-VP16 FLuc = inhibits Gal4-VP16 luciferase reporter, ROR gamma counter-screen. Drosophila S2 Gal4-VP16 UAS-luciferase, luminescence, 20 h. Potency, µM (highest dose often 53.6 µM), for the others: at the highest dose activity, negative = inhibition, most hits filed as inhibitors. hit rate 3.5% among 310,000. AID 2546;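 also: Gal4-VP16 expression switched on by copper sulfate through the metallothionein promoter; % is scaled to controls: 0 for no effect and ±100 for the full control effect; nearly all actives have a fitted effect of over 50% in size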
ClpP mod = qHTS Assay for Activators of ClpP; hit rate 1.9% among 340,000; purified B. subtilis ClpP, FRET peptide cleavage, 20 min; AID 651965, 2013; ATP-dependent Clp protease proteolytic subunit (Bacillus subtilis (strain 168)), P80244; Potency, µM (highest dose often 57.5 µM), without a hit: at the highest dose activity change, negative = active; active = well fitted falling curve with a large enough effect; inconclusive = small, poorly fitted or top-dose-only effect; inactive = no such curve, though single readings can be large or run the other way; also: the source files actives as falling curves though it sought activators and does not explain the sign; nearly all actives have a fitted effect of over 65% in size
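FRET quenching reversal measured ClpP activation: 10 microg/mL B. subtilis ClpP at pH 8 with the FRET-FV decapeptide, read at 430 nm after 320 nm excitation. The 20-min minus 0-min signal was scaled between DMSO/no-enzyme wells and ADEP (5.8 microM final).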
Sfp inh = blocks B. subtilis Sfp PPTase activity; Potency, µM, inactives show largest response in the series, negative = inhibition, actives largely listed as inhibitors; hit rate 3.5% among 310,000; AID 1490; Q9F4F7; Biochemical Sfp PPTase activity, qHTS;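 also: the enzyme is Sfp with the accession as filed and its product quenches rhodamine fluorescence; 0% = enzyme reaction without inhibitor and -100% = no enzyme wells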
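Step 1, compound plus 15 nM Sfp-PPTase, 15 min, room temperature. Step 2, add rhodamine-CoA (5 uM) and BHQ-2-YbbR (12.5 uM). Step 3, read 525/598 nm fluorescence at 0 and 30 min.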
RORgamma inh = ROR gamma (mouse) transcription inhibition; Drosophila S2 Gal4-RORgamma UAS-luciferase reporter, 20 h; hit rate 5.4% among 310,000; AID 2551; Potency, µM (titrated, usually from 53.6 µM), for inactives: at the highest dose activity change, negative = inhibition, usual class: inhibitors; also: % is scaled to controls: 0 for no effect and ±100 for the full control effect; nearly all actives have a fitted effect of over 60% in size
Target sequence (P51450 whole entry, looked up, the tested form may be a part): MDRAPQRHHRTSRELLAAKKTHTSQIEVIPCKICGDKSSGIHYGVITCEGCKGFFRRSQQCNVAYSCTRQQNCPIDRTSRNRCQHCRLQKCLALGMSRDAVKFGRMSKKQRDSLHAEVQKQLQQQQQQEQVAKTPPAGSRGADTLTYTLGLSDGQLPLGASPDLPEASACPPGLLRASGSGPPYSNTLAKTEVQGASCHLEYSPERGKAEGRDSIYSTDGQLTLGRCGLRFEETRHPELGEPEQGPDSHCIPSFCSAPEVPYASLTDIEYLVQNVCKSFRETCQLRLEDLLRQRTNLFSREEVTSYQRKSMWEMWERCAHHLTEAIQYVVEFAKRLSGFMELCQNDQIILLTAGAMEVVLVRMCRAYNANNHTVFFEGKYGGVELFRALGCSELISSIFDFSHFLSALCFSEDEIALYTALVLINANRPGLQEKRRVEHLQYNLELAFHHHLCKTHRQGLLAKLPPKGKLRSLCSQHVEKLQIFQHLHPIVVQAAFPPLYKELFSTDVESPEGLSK
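Schneider cells (Drosophila), stable Gal4 DBD–ROR gamma + UAS-luc; 1 hr cmpd preincubation; Cu2+ induction 700 uM final; 20 hr ambient; luminescence.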
* = called active by the depositor; ? = inconclusive; . = not tested or not shown; [ ] = another dose, or the depositor's remark. Unless noted, calls follow the shape of the dose curve; as a rule, active = well fitted curve in the direction sought with a large enough effect; inconclusive = small, poorly fitted or top-dose-only effect, or another doubt; inactive = no such curve, though single readings can be large; an effect the other way counts as inactive or inconclusive. Potency is read from the fitted curve at half-maximal effect.

SMILES	PINK1 modulator	Epigenetic reg	Gal4-VP16 FLuc	ClpP mod	Sfp inh	RORgamma inh
CCCCn1nnc(NC(=S)NC(=O)c2cccs2)n1	0%	1%	1µM*	1%	?	1.1µM*
Cc1ccc(/C=N/NC(=O)c2ccc(-c3ccccc3)cc2)o1	6%	.	?	.	16%	13µM*
COc1cc(/C=C/c2nc3ccccc3s2)cc(OC)c1O	-1%	12%	-9%	-3%	-39%	-2%
COc1ccccc1NC(=O)C1=C(C)NC(=O)NC1c1ccc(C)cc1 (stereo not drawn)	1%	2%	0%	0%	10%	-23%
Cc1cc(C)c2c(n1)nn1c(N3CCN(Cc4ccccc4)CC3)cc(C)nc21	1%	0%	4%	?	5%	-33%
Cn1c(C(=O)Nc2ccccc2)cc2sccc21	2%	-1%	21%	1%	-5%	35%
COc1cc(=O)n2c(c1C(=O)N(C)Cc1nonc1C)CCN(Cc1cc(C)ccc1C)CC2	1%	.	.	.	.	.
Cc1ccc(-c2csc(Nc3ccccn3)n2)cc1	6%	.	?	.	-7%	26%[1.91 µM]
CC(C)c1ccc(N2C(=O)CC(Sc3nc4ccccc4o3)C2=O)cc1 (stereo not drawn)	2%	2%	4µM*	-1%	?	5µM*
O=C1CCCc2cc3c(cc21)CCCC3	6%	.	.	.	.	.
CCOC(=O)CCc1c(C)c2ccc(OCC(=O)N3CCOCC3)c(C)c2oc1=O	0%	.	1%	10µM*	9%	-44%
O=C(NNc1ncnc2c1cnn2-c1ccc(F)cc1)c1ccco1	1%	.	10µM*	-7%	12%	8.9µM*
CSc1nnc(NC(=O)C23CC4CC(CC(C4)C2)C3)s1	12%	.	?	1%	-1%	18µM*
COc1ccc2nc(N(Cc3cccnc3)C(=O)c3ccco3)sc2c1	19%	3%	.	2%	.	.
COc1cccc(NC(=O)c2ccc(C(=O)c3ccccc3)o2)c1	3%	0%	1%	0%	14%	?
CC(C)CC(CSc1ccc(Br)cc1)N1CCN(CCc2ccccc2)CCC1=O (stereo not drawn)	.	.	-12%	.	-4%	33%
O=C(c1cnc(N2CCN(c3ccccn3)CC2)c2ccccc12)N1CCN(c2cccc(Cl)c2)CC1	-1%	-5%	1.6µM*	.	3%	?
CCOc1ccc(NC(=O)CCc2c(C)nc3cc(-c4ccc(Cl)cc4)nn3c2C)cc1	1%	1%	.	-17%	.	.
CCOCCCn1c(=N)c(C(=O)NC(C)c2ccccc2)cc2c(=O)n3cccc(C)c3nc21 (stereo not drawn)	4%	1%	.	4%	.	.
CCC(C)NC(=O)c1nn(-c2ccc(C)cc2)nc1CO (stereo not drawn)	-1%	0%	.	?	.	.
Cc1ccc(/C=N/NC(=O)Cn2nc(C)c([N+](=O)[O-])c2C)o1	2%	-1%	1%	1%	45µM*	-42%
CCC(Cn1nnc2ccccc2c1=O)NC(=O)Nc1ccc(C)cc1C (stereo not drawn)	-1%	1%	.	-1%	.	.
CC1CCCCN1CCNC(=O)c1ccc(Cn2c(SCc3ccccc3)nc3cccnc32)cc1 (stereo not drawn)	-1%	0%	.	25µM*	.	.
CCOC(=O)N1CCN(C(=O)COC(=O)c2ccccc2NCCO)CC1	2%	.	.	7.9µM*	.	.
CCOc1ccc(/C=C/c2nc(C#N)c(N(C)C)o2)cc1	6%	4%	.	5%	.	.
CCN1CCN(CCNC(=O)c2ccc(/C=C3/Sc4ccccc4N(Cc4ccccc4C)C3=O)cc2)CC1	-1%	4%	18µM*	-2%	40µM*	?

Screening results: PubChem, National Center for Advancing Translational Sciences (NCATS)
